Experimental data as given in PubChem BioAssay (NCI).
About 83,000 compounds went through this panel and 20% of them were active in at least one assay; those are over-represented in the sample as a whole.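 A percent growth of 40 corresponds to 60% growth inhibition; 0 means no net growth; -100 means all cells died. Active threshold: below 10.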 A number with no mark means an inactive call. Activity calls are given as the source filed them.

System: COLO 205 colon
Assay: NCI-60 one-dose screen, 48 h (100 = growth as untreated, 0 = no growth, -100 = all killed)
Conditions: 10 µM unless noted

Compound	growth
O=C1c2cccc3cccc(c23)C(=O)N1N1C(=O)c2cccc3c(N4CCOCC4)ccc(c23)C1=O	108%
CCO/C=N/C1=C(C#N)C(c2ccc(OC)cc2)c2sc3c(F)cccc3c2O1 (stereo unspecified)	39.2%
Cc1ccc(CNc2ccc(Cl)cc2NCc2ccc(C)c(O)c2)cc1O	90.2%
O=C(c1ccc(-c2nc(CSc3nc4ccccc4s3)no2)cc1)N1CCSCC1	87.8%
C/C(=C(/c1ccc(Cl)cc1)c1ccc(OCCN2CCCC2)cc1)c1ccc(Cl)cc1	48.5%
CC[C@]12C=CCN3CC[C@@]4(c5cc(NC(=O)CCC(=O)OCc6cn(Cc7ccc(F)cc7)nn6)c(OC)cc5N(C)[C@H]4[C@@](O)(C(=O)OC)[C@@H]1OC(C)=O)[C@@H]32	107%
C=C(C)[C@@H]1CC[C@]2(C(=O)O)CC[C@]3(C)[C@H](CC[C@@H]4[C@@]5(C)C[C@@H](Cc6cn(CCO[C@@H]7O[C@H](COC(C)=O)[C@H](OC(C)=O)[C@H](OC(C)=O)[C@H]7OC(C)=O)nn6)[C@H](O)C(C)(C)[C@@H]5CC[C@]43C)[C@@H]12	96.5%
C=CCn1c(SCC(=O)Nc2ccc(C(=O)/C=C/c3ccc(Cl)cc3)cc2)nnc1-c1cc(-c2ccc(S(N)(=O)=O)cc2)nc2ccccc12	103%
CCOC(=O)C1=NN(c2ccccc2)C(=O)/C1=C\N1C(=O)CC(=O)NC1=S	103%
CC12CCC3c4ccccc4CCC3(CO1)C2 (stereo unspecified)	101%
O=C1CC(N2C(=O)/C(=C/C(Cl)=C\c3ccc([N+](=O)[O-])cc3)SC2=S)C(=O)N1c1ccc(Cl)cc1 (stereo unspecified)	4.01% (active)
